PI5P4K alpha inh = qHTS for Inhibitors of phosphatidylinositol 5-phosphate 4-kinase (PI5P4K) | PI5P4Kalpha enzyme, ADP-Glo luminescence, 60 min; hits give low values | 1.2% of 330,000 active | max response, % | Phosphatidylinositol 5-phosphate 4-kinase type-2 alpha (Homo sapiens), P48426 | AID 652105, 2013; active = max response of -50% or lower; inconclusive = between -30% and -50%; inactive = -30% or higher; also: value at the top dose of about 77 µM
Target sequence (P48426 whole entry, looked up): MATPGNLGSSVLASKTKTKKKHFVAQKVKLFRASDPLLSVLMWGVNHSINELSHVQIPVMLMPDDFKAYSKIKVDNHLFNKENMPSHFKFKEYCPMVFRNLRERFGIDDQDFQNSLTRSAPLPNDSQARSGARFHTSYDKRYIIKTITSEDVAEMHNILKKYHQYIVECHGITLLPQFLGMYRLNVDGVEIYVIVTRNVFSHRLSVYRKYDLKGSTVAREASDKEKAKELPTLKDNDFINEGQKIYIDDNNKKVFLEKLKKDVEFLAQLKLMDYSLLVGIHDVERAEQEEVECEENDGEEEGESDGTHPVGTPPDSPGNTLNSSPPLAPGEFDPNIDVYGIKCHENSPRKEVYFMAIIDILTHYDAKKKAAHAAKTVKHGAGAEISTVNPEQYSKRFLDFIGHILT
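qHTS, 1536-well: enzyme/substrate mix, compound by pin tool, 5 microM ATP final; RT 60 min; ADP-Glo reagents 1 (45 min) then 2 (30 min); luminescence.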
HP1b binding inh = HTS for Inhibitors of HP1-beta Chromodomain Interactions with Methylated Histone Tails; Chromobox protein homolog 1 (Homo sapiens), P83916; 0.56% of 390,000 active; AlphaScreen HP1-beta / biotin-H3K9me3 peptide binding; Potency, µM (titrated, usually from 114 µM), most hits filed as inhibitors; also: nearly all actives have a fitted effect of over 70% in size
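Compound inhibition of the preformed complex between 50 nM HP1-beta and 50 nM biotinylated H3K9me3 peptide was read by AlphaScreen. Buffer was PBS pH 7.4 with 0.01% Tween-20. Incubations ran 30 min at room temperature, with 10 ug/mL donor/acceptor beads.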
PLK1 PBD block = qHTS for Inhibitors of PLK1-PDB (polo-like kinase 1 - polo-box domain): Primary Screen; Serine/threonine-protein kinase PLK1 (Homo sapiens), P53350; Plk1 PBD binding of FITC phosphopeptide, fluorescence polarization; Potency, µM, most hits filed as inhibitors; 2.8% of 360,000 active; AID 720504, 2013; also: series mostly up to about 57 µM; nearly all actives have a fitted effect of over 65% in size
JMJD2A Tudor = qHTS Assay for Inhibitors of JMJD2A-Tudor Domain; Lysine-specific demethylase 4A (Homo sapiens), O75164; AID 504339, 2011; AlphaScreen JMJD2A-Tudor / H3K4me3 peptide binding; Potency, µM (series often up to 114 µM), most hits filed as inhibitors; 4.4% of 390,000 active; also: nearly all actives have a fitted effect of over 50% in size
G9a block = qHTS Assay for Inhibitors of Histone Lysine Methyltransferase G9a; Histone-lysine N-methyltransferase EHMT2 (Homo sapiens), Q96KQ7; G9a H3K9 monomethylation, AlphaScreen, 2 h; Potency, µM (series often up to 102 µM), hits mostly inhibitors; 8.8% of 350,000 active; AID 504332, 2011; also: nearly all actives have a fitted effect of over 75% in size
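Signal arises when biotinylated H3K9 peptide, once monomethylated, bridges streptavidin donor and antibody-captured acceptor beads. Enzyme at 20 nM was preincubated 15 min with test compounds; peptide 500 nM and SAM 20 uM then reacted for 2 h.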
BAZ2B block = qHTS Assay for Inhibitors of BAZ2B; Potency, µM (titrated, usually from 114 µM), actives largely listed as inhibitors; AlphaScreen BAZ2B-H3K14Ac peptide displacement; Bromodomain adjacent to zinc finger domain protein 2B (Homo sapiens), Q9UIF8; 4.4% of 360,000 active; AID 504333, 2011; also: nearly all actives have a fitted effect of over 60% in size
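Protein-peptide AlphaScreen: BAZ2B 50 nM, b-H3K14Ac 50 nM, 1x PBS pH 7.4 + 0.01% Tween-20. Preincubation 30 min RT; cpd 30 min RT (top 110 uM); beads 20 min RT, light-protected.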
A number is an active result; n = inactive; u = inconclusive; x = no result shown; [ ] = dose if it differs, or a comment. Shown are actives, neighbours in structure and some others; about 12% of the full set was active somewhere. Unless noted, calls follow the shape of the dose curve; as a rule, active = well fitted curve in the direction sought with a large enough effect; inconclusive = small, poorly fitted or top-dose-only effect, or another doubt; inactive = no such curve, though single readings can be large; an effect the other way counts as inactive or inconclusive.

SMILES	PI5P4K alpha inh	HP1b binding inh	PLK1 PBD block	JMJD2A Tudor	G9a block	BAZ2B block
Cc1[nH]n(-c2ccccc2)c(=O)c1/C=N/c1nn[nH]n1	n	n	24µM	n[11.4 µM]	50µM	u
COc1ccccc1/C=C1/SC(=S)N(C(C)C(=O)NC2C=CS(=O)(=O)C2)C1=O (configuration not stated)	n	n	n	n	45µM	n
COc1ccccc1N1CCN(Cc2cc3c(cc2Br)OCCO3)CC1	n	n	n	u	u	u
CCOC(=O)c1c(NC(=O)c2ccc(C)cc2)sc2c1CC(C)(C)OC2	n	n	24µM	n	n[12.7 µM]	n
CC(C)/C=C/CN1CCCC(N2CCN(c3cccc(Cl)c3)CC2)C1 (configuration not stated)	n	n	n	n	n	n
Cc1cccc[n+]1CC(=O)c1ccc2c(c1)OCCO2	n	n	27µM	n	n	n
O=C(CSc1nc2cc(Cl)c(Cl)cc2[nH]1)c1ccc2c(c1)OCO2	n	n	u	n	11µM	n
CCOC(=O)N1CCN(C(=O)CSc2nnc(-c3ccccc3OC)o2)CC1	n	n	n	n	n	n
COc1cccc(/C=N/N2C(=O)NC3(CCCCC3)C2=O)c1O	n	n	n	n	16µM	n
CCOC(=O)C1CCCN(C(=O)Cc2c(C(=O)O)[nH]c3ccccc23)C1 (configuration not stated)	x	n	n	n	n[2.33 µM]	n
CC1=C(C)CC(C(=O)Nc2ccc(C(=O)N3CCOCC3)cc2)C(C(=O)O)C1 (configuration not stated)	n	n	21.2µM	n	x	n
CC(=O)OCc1nc2sc(C)c(C)c2c(=O)[nH]1	n	n	n	n	n	n
O=C1c2cccc3cccc(c23)C(=O)N1/N=C/c1ccc(O)cc1O	n	n	n	n	n	n
CCCCN(C=O)c1c(CC)nc2c(OCc3ccc(S(C)(=O)=O)cc3)cccn12	n	x	n	x	x	x
O=C(NCc1ccc(/C=c2\sc3n(c2=O)CCN=3)o1)C(=O)Nc1ccccc1	x	x	x	x	50.1µM	u
CCOc1cc2[nH]c(=S)n(Cc3ccc(C(=O)NCCCN(CC)CC)cc3)c(=O)c2cc1OCC	n	n	n	u	35µM	n
CC(=O)N1CCN(C(=S)c2cccc([N+](=O)[O-])c2)CC1	n	n	n	n	u	n
CCN1C(=O)/C(=C\N2CCCCCC2)SC1=S	n	u	n	u	u	n
N#C/C(=C\c1cccs1)C(=O)Nc1ccccn1	n	n	n	n	56µM	n
C/C(=N\NC(=O)c1ccccn1)C12CC3CC(CC(C3)C1)C2	x	n	n	u	u	50.1µM
O=C(NC(=S)NNC(=O)c1cccs1)c1ccco1	x	n	n	n	u	n
COc1ccc(N=C2NC(=O)CS2)c([N+](=O)[O-])c1	n	n	27µM	n	n	n
CCc1cccc(OCCCCNCCO)c1	n	n	27µM	n[11.4 µM]	10µM	56µM
CC(C)N1CCN(Cc2ccccc2-c2ccco2)CC1CCO (configuration not stated)	n	n	n	n	n	n
Cc1cc(NC(=O)CSc2nc3c(c(-c4cccnc4)c2C#N)CCC3)no1	x	n	n	u	n	79µM
